Assay outcomes from PubChem BioAssay.
This is a sample that favours compounds with a hit; in the whole collection about 10% have one here.
LMNA splice mod = LMNA splicing modulation | HeLa LMNA splicing GFP/RFP minigene ratio, 48 h | Potency, µM (series often up to 46.1 µM), hits mostly inhibitors | actives 0.01% (n = 200,000) | AID 1487; active means well fitted inhibition curve with a large enough effect in the signal ratio, with a control signal flat, not every such curve was filed as active; inconclusive means small, poorly fitted or top-dose-only effect, or effect the other way, or a change in a side signal; the % refers to the signal ratio
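S3 HeLa stable clones carrying a lamin A-EGFP splicing minigene plus DsRed2 were seeded at 600 cells/well in Opti-MEM with 2% FBS, pin-dosed and incubated 48 h at 37°C. Acumen cytometry (488 nm) gave the GFP/RFP total-intensity ratio.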
HPGD inh = inhibitors of human 15-hydroxyprostaglandin dehydrogenase (HPGD); P15428; purified HPGD, NADH fluorescence kinetic, PGE2 substrate; Potency, µM, usual class: inhibitors; actives 4.3% (n = 150,000)
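20 nM HPGD preincubated 15 min at room temperature with compound in 50 mM Tris-HCl pH 8, 0.01% Tween 20. Started with 1 mM NAD+ and 30 uM prostaglandin E2; NADH fluorescence (360/450 nm) read 5 times over 30-s intervals, last minus first.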
ALDH1A1 block = inhibitors of human aldehyde dehydrogenase 1A1; Purified ALDH1A1, NADH fluorescence, propionaldehyde substrate; Potency, µM (titrated, usually from 75.3 µM), most hits filed as inhibitors; actives 7.3% (n = 220,000)
PNC assembly inh = blocks assembly of the perinucleolar compartment; PC3M PTB-GFP, PNC prevalence imaging, 16 h; active compounds read low; activity change (PNC), negative = inhibition, % at 10 µM; actives 3.1% (n = 140,000); AID 2417;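 active means readout at or below -70, meaning at least 70% loss of cells showing the perinucleolar compartment, a nuclear body marking cancer cells; inconclusive means readout between -30 and a set limit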
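Compounds are pinned in duplicate onto adhered PC3M cells stably expressing GFP-tagged PTB and incubated 16 h at 37 C. Cells are then fixed, nuclei stained with Hoechst, and PNC-positive cells counted.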
ALOX12 inhib = 12-hLO (ALOX12) enzyme inhibition. P18054. purified 12-hLO, xylenol orange hydroperoxide absorbance. Potency, µM (series often up to 57.1 µM), most hits filed as inhibitors. actives 0.12% (n = 150,000). AID 1452; active means well fitted inhibition curve with a large enough effect; inconclusive means small, poorly fitted or top-dose-only effect; further: nearly all actives have a fitted effect of over 55% in size
Target sequence (P18054 whole entry, looked up): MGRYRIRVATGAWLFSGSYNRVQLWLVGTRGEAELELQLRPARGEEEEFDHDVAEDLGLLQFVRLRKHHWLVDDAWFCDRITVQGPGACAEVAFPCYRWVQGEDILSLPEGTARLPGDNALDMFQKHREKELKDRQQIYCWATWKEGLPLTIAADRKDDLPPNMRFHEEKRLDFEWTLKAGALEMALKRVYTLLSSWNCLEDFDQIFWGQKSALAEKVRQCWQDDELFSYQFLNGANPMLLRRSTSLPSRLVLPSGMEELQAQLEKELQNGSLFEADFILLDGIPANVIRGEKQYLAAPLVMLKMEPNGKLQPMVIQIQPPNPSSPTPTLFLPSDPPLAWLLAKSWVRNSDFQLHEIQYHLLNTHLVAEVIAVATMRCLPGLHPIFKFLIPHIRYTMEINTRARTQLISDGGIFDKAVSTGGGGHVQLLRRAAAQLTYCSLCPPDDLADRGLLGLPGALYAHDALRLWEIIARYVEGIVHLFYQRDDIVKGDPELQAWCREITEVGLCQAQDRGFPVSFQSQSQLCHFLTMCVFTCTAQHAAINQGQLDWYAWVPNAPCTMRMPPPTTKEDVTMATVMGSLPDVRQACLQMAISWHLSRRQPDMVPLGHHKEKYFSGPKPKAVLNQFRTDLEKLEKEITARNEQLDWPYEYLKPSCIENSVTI
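Purified human 12hLO (150 nM), preincubated 15 min with compound, then 40 uM arachidonic acid for 30 min, room temperature, Hepes pH 7.0 with 0.01% Triton X-100. Hydroperoxide detected by ferrous iron/xylenol orange; 573/405 nm absorbance ratio gives reaction progress.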
A number is an active result; [ ] = another dose, or the depositor's remark. Unless noted, the call rests on the fitted dose curve; in most records, active means well fitted inhibition curve with a large enough effect (not every such curve was filed as active); inconclusive means small, poorly fitted or top-dose-only effect, or another doubt; inactive means no such curve, though single readings can be large or run the other way.

How did COc1ccc(CN(C(=O)c2nsc(Cl)c2Cl)C(C(=O)NC2CCCC2)c2ccc(C)cc2)cc1 (configuration not stated) do in these assays?
LMNA splice mod: inactive; HPGD inh: inactive; ALDH1A1 block: 13µM; PNC assembly inh: inactive; ALOX12 inhib: inactive

What do the screens show for `COc1ccc(NS(=O)(=O)c2cccc(-c3nnc4n3CCCCC4)c2)cc1`?
LMNA splice mod: inactive; HPGD inh: inactive; ALDH1A1 block: inactive; PNC assembly inh: inactive; ALOX12 inhib: inactive

What do the screens show for `Cc1sc2ncnc(N3CCC(C)CC3)c2c1C`?
LMNA splice mod: inconclusive; HPGD inh: 22µM; ALDH1A1 block: inactive; PNC assembly inh: inactive; ALOX12 inhib: inactive

What do the screens show for `Cc1ccc(-c2nnn(CC(=O)N(Cc3ccco3)C(C(=O)NC3CCCC3)c3cccs3)n2)o1` (configuration not stated)?
LMNA splice mod: inactive; HPGD inh: inactive; ALDH1A1 block: inactive; PNC assembly inh: -100; ALOX12 inhib: inactive

How did COc1ccc2c(c1OC)C(Cc1ccccc1)N1CCc3cc4c(cc3C1C2)OCO4 (configuration not stated) do in these assays?
HPGD inh: inconclusive; ALDH1A1 block: inconclusive; ALOX12 inhib: inactive

Results for CCN(Cc1ccncc1)C(=O)C(CO)c1ccccc1 (configuration not stated) ?
LMNA splice mod: inactive; HPGD inh: inactive; ALDH1A1 block: inactive

What do the screens show for `CC(C)c1nc(SCC(=O)c2ccc(F)cc2)c2ccccc2n1`?
ALDH1A1 block: 20µM

Results for O=Cc1ccc(-n2nncc2-c2ccc([N+](=O)[O-])cc2)cc1 ?
LMNA splice mod: inactive; ALDH1A1 block: 13µM

Results for COc1ccc(OCCNC(=S)Nc2cccc3ccccc23)cc1 ?
LMNA splice mod: inactive; HPGD inh: inactive; ALDH1A1 block: inactive; PNC assembly inh: inactive; ALOX12 inhib: inconclusive

What do the screens show for `O=C(CCc1ccc(O)cc1)c1c(O)cc(O)cc1O[C@H]1OC(CO)C(O)C(O)C1O` (some centres not stated)?
LMNA splice mod: inactive; HPGD inh: 25µM; ALDH1A1 block: inactive; ALOX12 inhib: inactive

What do the screens show for `CC(C)(C)NC[C@H](O)c1cc(O)cc(O)c1`?
LMNA splice mod: inconclusive; HPGD inh: inactive; ALDH1A1 block: inactive; ALOX12 inhib: inactive

Results for COc1ccc(Oc2cc(C)nc(Cl)n2)nn1 ?
LMNA splice mod: inactive[9.22 µM]; ALDH1A1 block: 8.9µM

Results for O=C(O)c1oc(C(=O)O)c(C(=O)O)c1C(=O)O ?
HPGD inh: inactive; ALDH1A1 block: inactive[13.5 µM]; ALOX12 inhib: inactive[11.4 µM]

How did C/C(CCC(=O)OC[C@@H]1O[C@H](C#Cc2ccccc2)C=C[C@@H]1Oc1ccc(C)cc1)=N/O[C@@H](C)c1cn([C@H]2COC[C@H]2O)nn1 do in these assays?
ALDH1A1 block: inactive[13.5 µM]

How did CCCCCCCCC/C=C/CC1CC(=O)OC1=O (configuration not stated) do in these assays?
HPGD inh: inactive; ALDH1A1 block: 28µM; ALOX12 inhib: inactive

What do the screens show for `O=C(NCCN1C(=O)C2C3C=CC(C3)C2C1=O)Nc1cccnc1` (configuration not stated)?
LMNA splice mod: inactive; HPGD inh: inactive; ALDH1A1 block: inactive; PNC assembly inh: inactive; ALOX12 inhib: inactive

How did COc1ccc(C)cc1-n1nnnc1SCC1CCCCO1 (configuration not stated) do in these assays?
LMNA splice mod: inactive; HPGD inh: inactive; ALDH1A1 block: 32µM; PNC assembly inh: inactive; ALOX12 inhib: inactive

How did CCC(Sc1nc2cc(OC)c(OC)cc2c(=O)n1CCc1ccc(Cl)cc1)C(=O)NCCOC (configuration not stated) do in these assays?
LMNA splice mod: inactive

What do the screens show for `Cc1cccc2nc(CSc3nc4ccc([N+](=O)[O-])cc4[nH]3)c(Br)n12`?
LMNA splice mod: inconclusive; HPGD inh: inconclusive; ALDH1A1 block: 25µM; PNC assembly inh: inactive; ALOX12 inhib: inactive

Results for O=C(CSc1ccc2c(c1)OCCO2)Nc1ccc(Br)cc1 ?
LMNA splice mod: inconclusive; ALDH1A1 block: 7.1µM; PNC assembly inh: inconclusive; ALOX12 inhib: inactive

Results for CCOc1ccc(-n2cc(-c3ccccc3)c3c(NCc4ccc(F)cc4)ncnc32)cc1 ?
LMNA splice mod: inactive

Results for COC(=O)c1[nH]c2ccc(C)cc2c1NC(=O)CN1CCCc2ccccc21 ?
LMNA splice mod: inactive; HPGD inh: inconclusive; ALDH1A1 block: inconclusive; PNC assembly inh: inactive; ALOX12 inhib: inactive

What do the screens show for `O=C(Cn1c(=O)oc2ccccc21)NCc1ccccc1Cl`?
LMNA splice mod: inactive

How did O=C(O)[C@H](Cc1ccccc1)N1C(=O)c2ccccc2C1=O do in these assays?
HPGD inh: inactive; ALDH1A1 block: inconclusive; ALOX12 inhib: inactive[11.4 µM]

What do the screens show for `COc1ccc(CNC(=O)c2cc(-c3ccco3)on2)cc1`?
LMNA splice mod: inactive; HPGD inh: inactive; ALDH1A1 block: 3.5µM; PNC assembly inh: inactive; ALOX12 inhib: inactive

How did CCOC(=O)C1CCN(C(=O)Cn2ncc3c([nH]c4ccccc43)c2=O)CC1 do in these assays?
LMNA splice mod: inactive

How did Cc1cccc(-n2c(C)cc(C(=S)N3CCOCC3)c2C)c1C do in these assays?
LMNA splice mod: inactive; ALDH1A1 block: inconclusive

Results for O=C(CSc1nnc(-c2ccccc2Br)o1)N1CCN(C(=O)c2ccco2)CC1 ?
LMNA splice mod: inconclusive; HPGD inh: 28µM; ALDH1A1 block: 8.9µM; PNC assembly inh: inactive; ALOX12 inhib: inactive

Results for Fc1ccccc1CSc1nnc(-c2cccs2)o1 ?
LMNA splice mod: inactive; HPGD inh: 28.2µM; ALDH1A1 block: inactive; PNC assembly inh: inactive; ALOX12 inhib: inactive

Results for Cc1ccc(NC(=O)CSc2ccc(-c3ccccn3)nn2)cc1 ?
LMNA splice mod: inconclusive; ALDH1A1 block: inactive

What do the screens show for `CC(C)c1cccc2nc3c(c([Si](C)(C)C)c12)Cn1c-3cccc1=O`?
HPGD inh: inconclusive; ALDH1A1 block: inconclusive; ALOX12 inhib: inactive

How did COC(=O)[C@@H]1O[C@@H](c2c(OC)c(OC)c(C)c(OC)c2OC)[C@H](C)[C@@H](O)[C@@H]1C do in these assays?
ALDH1A1 block: inactive[13.5 µM]

How did COc1cc(OC)c(NC(=O)Cn2cnc3c(nc4n3CCCCC4)c2=O)cc1Cl do in these assays?
LMNA splice mod: inactive

What do the screens show for `COc1ccc(CC(CC(=O)O)C(=O)NCc2ccccc2)cc1` (configuration not stated)?
LMNA splice mod: inactive; ALDH1A1 block: inactive

What do the screens show for `Cc1c(/C(O)=C2\C(=O)C(=O)N(CCCN(C)C)C2c2ccccc2)cnn1-c1ccccc1` (configuration not stated)?
LMNA splice mod: inactive; HPGD inh: 20µM; ALDH1A1 block: inconclusive; PNC assembly inh: inactive; ALOX12 inhib: inactive

Results for CCOc1ccc(N(CC(=O)Nc2ccc(OC)cc2)S(=O)(=O)c2c(C)noc2C)cc1 ?
LMNA splice mod: inactive; HPGD inh: inactive; ALDH1A1 block: inactive; PNC assembly inh: inactive; ALOX12 inhib: inactive

Results for Cc1ccccc1-n1nnnc1SCc1ncc(-c2ccccc2)o1 ?
LMNA splice mod: inconclusive; HPGD inh: inactive; ALDH1A1 block: 10µM; PNC assembly inh: inactive; ALOX12 inhib: inactive

Results for CC1CCCCN1C(=O)CSc1nnc(-c2cccnc2)n1C1CCCCC1 (configuration not stated) ?
LMNA splice mod: inactive; HPGD inh: 25µM; ALDH1A1 block: inactive; PNC assembly inh: inactive; ALOX12 inhib: inactive

What do the screens show for `CCOC(=O)C(C)(C)[C@H](O)C(C)C`?
HPGD inh: inactive; ALDH1A1 block: inactive[13.5 µM]; ALOX12 inhib: inactive[11.4 µM]
